Results published in the supplement of paper PMC13380429.

Experiments:
[1] = system: Vero E6 infected with SARS-CoV-2; experiment: morphology score (similarity to uninfected cells); higher = more like uninfected cells; details: 24 h
[2] = system: Vero E6 infected with SARS-CoV-2; experiment: SARS-CoV-2 infection rate relative to infected DMSO; higher = more infection, active = 60 or less; details: 24 h

SMILES	morphology score [1]	SARS-CoV-2 infection rate [2]
C[C@]12N[C@H](Cc3ccccc31)c1ccccc12 [dizocilpine-(-)] (10 µM)	0.247	106% (inactive)
COc1cc2c(cc1C(F)(F)F)N(C(=O)Nc1cc(F)cc(-c3cccnc3)c1)CC2 (10 µM)	-0.0154	106% (inactive)
COc1cc(N2CCC(N)CC2)ccc1Nc1ncc(Cl)c(-c2c[nH]c3ccccc23)n1 (0.833333 µM)	0.205	102% (inactive)
CC(C)Oc1ccc2c(=O)c3cc(C(=O)O)ccc3oc2c1 (10 µM)	0.0971	100% (inactive)
Clc1cccc(-n2nnnc2NCc2ccccc2Oc2ccccn2)c1Cl (10 µM)	-0.0586	110% (inactive)
CN1CCc2c(c3ccccc3n2Cc2ccc(C(=O)NO)cc2)C1 [tubastatin-A] (0.833333 µM)	0.115	95.5% (inactive)
[I-].[K+] [potassium-iodide] (10 µM)	-0.0371	114% (inactive)
Oc1c(I)cc(I)c(O)c1I [riodoxol] (10 µM)	0.0583	107% (inactive)
CCc1cccc(N(C)C(=N)Nc2cccc3ccccc23)c1 [aptiganel] (10 µM)	0.0916	104% (inactive)
CN(C)CCN(C)CCc1ccc(Cl)c(Cl)c1 (10 µM)	0.208	82.5% (inactive)
COc1ccccc1OCC(O)CNC(C)C (configuration not stated) [moprolol] (10 µM)	0.0947	100% (inactive)
CNC(=O)c1cccc2cc(Oc3ccnc4cc(OCC5(N)CC5)c(OC)cc34)ccc12 [lucitanib] (10 µM)	0.0362	104% (inactive)
CCC(CO)(C(=O)OC1CC2CCC(C1)[N+]2(C)C)c1ccccc1 (configuration not stated) [troventol] (10 µM)	-0.023	106% (inactive)
CC(C)c1onc(-c2c(Cl)cccc2Cl)c1COc1ccc(/C=C/c2cccc(C(=O)O)c2)c(Cl)c1 (10 µM)	0.151	96.5% (inactive)
COCCOC(=O)C1=C(C)NC(C)=C(C(=O)OC/C=C/c2ccccc2)C1c1cccc([N+](=O)[O-])c1 (configuration not stated) [cilnidipine] (10 µM)	0.171	95% (inactive)
O=C(O)c1c2ccccc2cc2ccccc12 [9-anthracenecarboxylic-acid] (10 µM)	0.252	89.5% (inactive)
